Records with an inconclusive call do not appear. A call without a number means that no potency is given here. Active and inactive are the calls of the source. Unless noted, calls come from the whole dose curve; as a rule, active = well fitted curve in the direction sought with a large enough effect; inconclusive = small, poorly fitted or top-dose-only effect, or another doubt; inactive = no such curve, though single readings can be large; an effect the other way counts as inactive or inconclusive.
Experiments:
[1] = qHTS to identify inhibitors of the type 1 interferon - major histocompatibility complex class I in skeletal muscle: primary screen against the NCATS Mechanism Interrogation Plate v5.0 (MIPE) Libary (AID 1347411); note: nearly all actives have a fitted effect of over 65% in size; note: potency is the fitted concentration of half-maximal effect
How it was run: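 Luminescence from HiBiT-tagged endogenous HLA-B*08:01 served as the MHC class I read-out. CRISPR-engineered C25cl48 human myoblasts received 4.0 ng/ml IFN-beta plus compound for 24 hrs, with an 11-point, 1:3 series topping at 46 uM final.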

[2] = target: Calcium and integrin-binding protein 1 (Homo sapiens) (UniProt Q99828); test: Primary qHTS for Identification of Calcium Integrin Binding Protein 1 (CIB1) Competitor (AID 1508620);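 note: GST tagged CIB1 binding a fluorescein labelled alphaIIb integrin peptide tracer; top concentration of the series differs between compounds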
Chain of Calcium and integrin-binding protein 1 (Homo sapiens) (Q99828 whole entry, looked up): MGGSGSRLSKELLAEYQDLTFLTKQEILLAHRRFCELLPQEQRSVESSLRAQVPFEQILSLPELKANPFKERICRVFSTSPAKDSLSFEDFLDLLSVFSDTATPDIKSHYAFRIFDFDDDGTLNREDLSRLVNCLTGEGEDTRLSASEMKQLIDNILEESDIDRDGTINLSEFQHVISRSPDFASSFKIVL
How it was run: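 CIB1-GST (1 uM final) and compound incubated 15 min at room temperature before adding FITC-alphaIIb peptide tracer (100 nM final). Competition for binding read by fluorescence polarization (ex 480, em 540) after another 15 min at room temperature.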

[3] = Primary qHTS for small molecule stabilizers of the endoplasmic reticulum resident proteome: Secreted ER Calcium Modulated Protein (SERCaMP) assay (AID 1508630)
How it was run: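 GLuc-SERCaMP-expressing SH-SY5Y cells, pretreated 16 h with compound, are challenged with thapsigargin to empty ER calcium stores; after 4 h, coelenterazine is added directly to the medium and luminescence is imaged.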

[4] = target: Cytochrome P450 2D6 (Homo sapiens) (UniProt P10635); test: Cytochrome P450 family 2 subfamily D member 6 (CYP2D6) small molecule antagonists: luciferase biochemical (cell-free) qHTS assay (AID 1645840; active = well fitted curve in the direction sought with a large enough effect in the repeat runs; an effect the other way counts as inactive or inconclusive; note: nearly all actives have a fitted effect of over 55% in size; note: potency is the fitted concentration of half-maximal effect)
Chain of Cytochrome P450 2D6 (Homo sapiens) (P10635 whole entry, looked up): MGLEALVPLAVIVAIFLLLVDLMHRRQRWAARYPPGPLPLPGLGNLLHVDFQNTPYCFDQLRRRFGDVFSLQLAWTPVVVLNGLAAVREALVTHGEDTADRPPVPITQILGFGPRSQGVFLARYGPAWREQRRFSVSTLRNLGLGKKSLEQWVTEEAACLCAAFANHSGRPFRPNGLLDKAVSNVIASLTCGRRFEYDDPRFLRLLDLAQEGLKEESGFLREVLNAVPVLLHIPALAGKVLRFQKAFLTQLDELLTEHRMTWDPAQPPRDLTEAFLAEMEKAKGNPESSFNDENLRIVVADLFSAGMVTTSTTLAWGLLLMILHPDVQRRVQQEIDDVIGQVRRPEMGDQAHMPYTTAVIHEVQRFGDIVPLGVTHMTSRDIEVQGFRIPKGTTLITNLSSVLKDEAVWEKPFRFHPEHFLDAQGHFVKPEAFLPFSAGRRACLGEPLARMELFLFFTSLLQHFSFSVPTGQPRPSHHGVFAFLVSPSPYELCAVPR
How it was run: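 P450-Glo luminescent screen: recombinant CYP2D6 enzyme–proluciferin substrate mix preincubated with compound 10 min at room temperature, then NADPH regeneration added for 1 h at room temperature. Detection reagent added for 20 min; luciferin light read as relative luminescence units.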

[5] = target: Cytochrome P450 2C9 (Homo sapiens) (UniProt P11712); test: Cytochrome P450 family 2 subfamily C member 9 (CYP2C9) small molecule antagonists: luciferase biochemical (cell-free) qHTS assay (AID 1645842; active = well fitted curve in the direction sought with a large enough effect in the repeat runs; an effect the other way counts as inactive or inconclusive; note: nearly all actives have a fitted effect of over 55% in size; note: potency is the fitted concentration of half-maximal effect)
Chain of Cytochrome P450 2C9 (Homo sapiens) (P11712 whole entry, looked up): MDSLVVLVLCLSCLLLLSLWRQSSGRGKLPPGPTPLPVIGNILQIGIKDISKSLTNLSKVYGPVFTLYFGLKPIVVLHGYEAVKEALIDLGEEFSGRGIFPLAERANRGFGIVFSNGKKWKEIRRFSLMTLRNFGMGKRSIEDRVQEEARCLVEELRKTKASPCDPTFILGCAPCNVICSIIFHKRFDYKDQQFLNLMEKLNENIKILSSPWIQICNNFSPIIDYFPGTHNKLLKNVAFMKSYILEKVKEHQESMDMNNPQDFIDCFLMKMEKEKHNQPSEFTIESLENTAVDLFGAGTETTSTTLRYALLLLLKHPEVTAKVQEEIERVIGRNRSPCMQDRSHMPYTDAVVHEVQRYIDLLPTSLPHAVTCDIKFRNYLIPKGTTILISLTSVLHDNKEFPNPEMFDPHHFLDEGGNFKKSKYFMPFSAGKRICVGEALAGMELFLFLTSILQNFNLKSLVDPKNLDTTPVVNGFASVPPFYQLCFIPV
How it was run: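 Luminescence, after 20 min with luciferin detection reagent, reflected CYP2C9 turnover during a 1 h NADPH-driven reaction at 37C. Enzyme-substrate mix contained 0.4% bovine serum albumin and was preincubated with compound 10 min at room temperature.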

[6] = target: Cytochrome P450 3A4 (Homo sapiens) (UniProt P08684); test: Cytochrome P450 family 3 subfamily A member 4 (CYP3A4) small molecule antagonists: luciferase qHTS assay (AID 1645841; active = well fitted curve in the direction sought with a large enough effect in the repeat runs; an effect the other way counts as inactive or inconclusive; note: nearly all actives have a fitted effect of over 45% in size)
Chain of Cytochrome P450 3A4 (Homo sapiens) (P08684 whole entry, looked up): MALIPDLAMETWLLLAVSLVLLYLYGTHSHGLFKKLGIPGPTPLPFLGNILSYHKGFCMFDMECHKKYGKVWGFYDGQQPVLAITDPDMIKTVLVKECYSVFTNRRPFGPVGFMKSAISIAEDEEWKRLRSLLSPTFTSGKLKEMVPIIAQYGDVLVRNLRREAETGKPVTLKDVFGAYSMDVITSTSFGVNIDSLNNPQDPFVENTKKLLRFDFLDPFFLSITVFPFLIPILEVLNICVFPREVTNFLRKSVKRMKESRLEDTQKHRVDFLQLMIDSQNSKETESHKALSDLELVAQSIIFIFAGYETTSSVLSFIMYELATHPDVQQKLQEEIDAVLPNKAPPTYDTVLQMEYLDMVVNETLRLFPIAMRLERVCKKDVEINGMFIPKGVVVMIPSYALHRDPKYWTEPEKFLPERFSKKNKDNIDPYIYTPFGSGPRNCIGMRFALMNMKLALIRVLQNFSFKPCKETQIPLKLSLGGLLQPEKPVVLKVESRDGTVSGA
How it was run: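 Luminescent CYP3A4 activity readout: compounds plus enzyme-substrate mix 10 min at room temperature, reaction started with NADPH regenerating system for 1 h, stopped with detection reagent, read after 20 min. Ketoconazole served as control.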

[7] = Validation qHTS assay for inhibitors of Activation Induced Cytidine Deaminase (AID): UDG Counterscreen signal (AID 1347427)
Source text: Assay Provider (PI) Patricia Gearhart Ph.D.
National Institute on Aging
National Institute of Health (NIH), Bethesda, MD
Assay Provider (PI) Rahul Kohli Ph.D.
Perelman School of Medicine
University of Pennsylvania, Philadelphia, PA
Activation-Induced Deaminase (AID) is a cytosine deaminase which converts cytosine into uracil within stretches of ssDNA. The presence of uracil in DNA initiates a cascade of mutagenic DNA repair to introduce point mutations and DNA double strand breaks. Specific targeting of AID to the immunoglobulin heavy chain loci (Igh) promotes mutagenesis in the antibody variable region for somatic hypermutation (SHM) or switch regions leading to class switch recombination (CSR). However, AID also plays a role in accumulating unnecessary mutations across the genome. Mis-targeting of AID results in the initiation of tumor development and leads to greater drug resistance among cancer cells when continually expressed. To identify an AID inhibitor, a small molecule library will be screened in collaboration with NCATS core facility at NIH. To confirm biological function, inhibitors will be examined in an in vitro murine B-cell activation assay and subsequent secondary validation screens. Top molecules will be further screened to identify inhibitory efficacy against a wild type primary splenocytes assay. […]
A FRET based analysis of cytosine deamination, was developed to identify potential inhibitors of AID catalytic activity. This screen has two signal output, Read 1 evaluates the AID inhibition response. The second readout (Read 2) evaluates UDG response and is uses as a counterscreen to exclude false positive inhibitors. […]
9a; Detection; fluorescence (Read 1: AID); EnVision (PerkinElmer) plate reader, 540 excitation and 590 emission filters
9b; Detection; fluorescence (Read 2: UDG); EnVision (PerkinElmer) plate reader, 560 excitation and 665 emission filters […]
9a; Fluorescence signal (column label AID) was read using the EnVision plate reader. […]
9b; Fluorescence signal (column label UDG) was read using the EnVision plate reader. […]

[8] = target: Single-stranded DNA cytosine deaminase (Homo sapiens) (UniProt Q9GZX7); test: Validation qHTS assay for inhibitors of Activation Induced Cytidine Deaminase (AID): AID signal (AID 1347429)
Chain of Single-stranded DNA cytosine deaminase (Homo sapiens) (Q9GZX7 whole entry, looked up): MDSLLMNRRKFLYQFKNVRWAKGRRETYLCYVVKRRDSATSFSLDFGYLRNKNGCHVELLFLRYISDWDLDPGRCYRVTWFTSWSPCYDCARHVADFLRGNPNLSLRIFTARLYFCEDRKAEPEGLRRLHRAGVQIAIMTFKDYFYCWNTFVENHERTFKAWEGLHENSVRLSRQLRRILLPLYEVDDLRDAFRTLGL
How it was run: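 Fluorescence at 540 nm excitation and 590 nm emission reports ssDNA cytosine deamination by AID, with UDG in the same well. Compound-treated reactions ran 4 hr at room temperature with DJC20/DJC23 substrate, followed by 30 min NaOH treatment.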

[9] = Primary qHTS for inhibitors of La Crosse Virus (LACV) - induced cell death in SH-SY5Y cells (AID 1508616);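 note: top concentration of the series differs between compounds; higher means more rescue of cells from virus-induced death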
How it was run: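 Protection against LACV-induced cell death is scored in SH-SY5Y cells exposed to compounds and virus (0.01 MOI) for 6 days. Data normalized to virus-infected DMSO wells and virus-free DMSO wells.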

## CC(Cc1ccc(O)c(O)c1)(NN)C(=O)O (configuration not stated)
[1]
  Potency: inactive
[2]
  Potency: inactive
[3]
  outcome: inactive

## COc1cc2ncnc(Nc3cccc(Br)c3)c2cc1OC
[1]
  Potency: 10.4 µM (active)
[2]
  Potency: inactive
[3]
  outcome: inactive

## C[C@H](O)[C@@H]1C(=O)N2C(C(=O)O)=C(S[C@@H]3CN[C@H](CNS(N)(=O)=O)C3)[C@@H](C)[C@@H]12
[1]
  Potency: inactive
[2]
  Potency: inactive
[3]
  outcome: inactive
[4]
  Potency: inactive

## O=C(Nc1ccc(Oc2ccnc3[nH]ccc23)c(F)c1)c1cccn(-c2ccc(F)cc2)c1=O
[1]
  Potency: inactive
[2]
  Potency: inactive
[3]
  outcome: inactive
[4]
  Potency: inactive
[5]
  Potency: 1.9 µM (active)

## Cc1ncc(-c2ccnc(Nc3ccc(S(C)(=O)=O)cc3)n2)n1C(C)C
[1]
  Potency: 1.17 µM (active)
[2]
  Potency: inactive
[4]
  Potency: inactive
[5]
  Potency: 3.79 µM (active)

## COc1cc(C(C)C)c(Oc2cnc(NC(CO)CO)nc2N)cc1I
[1]
  Potency: inactive
[2]
  Potency: inactive
[3]
  outcome: inactive
[4]
  Potency: 19 µM (active)
[5]
  Potency: 12 µM (active)

## NC(=O)c1cccc(-c2cccc(OC(=O)NC3CCCCC3)c2)c1
[1]
  Potency: inactive
[2]
  Potency: inactive
[3]
  outcome: inactive
[4]
  Potency: inactive
[5]
  Potency: inactive

## FC(F)(F)c1ccc(Nc2nc3ccc(Oc4ccnc(-c5ncc(C(F)(F)F)[nH]5)c4)cc3[nH]2)cc1
[1]
  Potency: inactive
[2]
  Potency: inactive
[3]
  outcome: inactive
[5]
  Potency: 23.9 µM (active)

## CC1=C(C(=O)Nc2cc3cn[nH]c3cc2F)C(c2ccc(Cl)cc2F)N=C(c2ccnc(Cl)c2)N1 (configuration not stated)
[1]
  Potency: inactive
[2]
  Potency: inactive
[4]
  Potency: 6.74 µM (active)
[5]
  Potency: 3.79 µM (active)

## Cc1cc(C(=O)NOCCO)c(Nc2ccc(I)cc2F)n(C)c1=O
[1]
  Potency: inactive
[2]
  Potency: inactive
[3]
  outcome: inactive

## OCCNC1CCCc2c1[nH]c1ccc(-c3ccccc3)cc21 (configuration not stated)
[1]
  Potency: 20.8 µM (active)
[2]
  Potency: inactive
[4]
  Potency: 15.1 µM (active)
[5]
  Potency: 26.8 µM (active)

## Cn1cc(CNCC2CCN(c3ncc(C(=O)NO)cn3)CC2)c2ccccc21
[1]
  Potency: 0.117 µM (active)
[2]
  Potency: inactive
[3]
  outcome: inactive
[4]
  Potency: 3.38 µM (active)
[5]
  Potency: inactive

## CCc1nc(-c2cccc(C)c2)c(-c2ccnc(NC(=O)c3ccccc3)c2)s1
[1]
  Potency: inactive
[2]
  Potency: inactive
[3]
  outcome: inactive
[4]
  Potency: inactive
[5]
  Potency: 2.68 µM (active)

## O=C(O)CCCCC(CCSCc1ccccc1)SCc1ccccc1 (configuration not stated)
[1]
  Potency: inactive
[2]
  Potency: inactive
[3]
  outcome: inactive

## c1ccc2c(Oc3nc(Nc4ccc(N5CCOCC5)cc4)c4ncn(C5CCCCC5)c4n3)cccc2c1
[1]
  Potency: inactive
[2]
  Potency: inactive
[3]
  outcome: inactive
[4]
  Potency: inactive
[5]
  Potency: 4.77 µM (active)

## O=C1NC(O)CCN1[C@@H]1O[C@H](CO)[C@H](O)[C@H]1O (some centres not stated)
[1]
  Potency: inactive
[2]
  Potency: inactive
[3]
  outcome: inactive
[4]
  Potency: inactive
[6]
  Potency: inactive
[5]
  Potency: inactive

## Oc1cc(-c2nc(-c3ccccc3)[nH]c2-c2ccncc2)ccc1Cl
[1]
  Potency: 16.5 µM (active)
[2]
  Potency: inactive
[3]
  outcome: inactive
[4]
  Potency: 0.756 µM (active)
[5]
  Potency: 1.69 µM (active)

## CC(C)Oc1ccc(C(=O)N[C@H](CNC(=O)CN(C)C)Cc2ccc(-c3cn4cccc([C@H](C)O)c4n3)cc2)cc1Cl
[1]
  Potency: inactive
[2]
  Potency: inactive
[3]
  outcome: inactive
[4]
  Potency: 5.35 µM (active)
[5]
  Potency: 10.7 µM (active)

## C=Cc1c(C)c2cc3nc(cc4[nH]c(cc5nc(cc1[nH]2)C(C)=C5CCC(=O)O)c(CCC(=O)OC)c4C)[C@@]1(C)C3=CC=C(C(=O)OC)[C@H]1C(=O)OC
[1]
  Potency: inactive
[2]
  Potency: inactive
[3]
  outcome: inactive
[5]
  Potency: 26.8 µM (active)

## C[C@H]1[C@@H](OC(=O)CCC(=O)O)O[C@@H]2O[C@@]3(C)CC[C@@H]4[C@H](C)CC[C@@H]1[C@@]24OO3
[1]
  Potency: inactive
[2]
  Potency: inactive
[3]
  outcome: inactive

## CCOC(=O)[C@@H](N)Cc1ccc(-c2cc(O[C@H](c3ccc(Cl)cc3-n3ccc(C)n3)C(F)(F)F)nc(N)n2)cc1
[1]
  Potency: 9.3 µM (active)
[2]
  Potency: inactive
[3]
  outcome: inactive
[5]
  Potency: 6.01 µM (active)

## Cc1cc(O)c2c(c1)C(=O)c1cccc(O)c1C2=O
[1]
  Potency: inactive
[2]
  Potency: inactive
[3]
  outcome: inactive
[4]
  Potency: inactive
[5]
  Potency: inactive

## Cc1cnc(Nc2ccc(CN3CCOCC3)cc2)nc1Nc1cccc(S(=O)(=O)NC(C)(C)C)c1
[1]
  Potency: 2.94 µM (active)
[2]
  Potency: inactive
[3]
  outcome: inactive
[4]
  Potency: 9.52 µM (active)
[5]
  Potency: 1.34 µM (active)

## COc1cc(OC)c(C=CS(=O)(=O)Cc2ccc(OC)c(NCC(=O)O)c2)c(OC)c1
[2]
  Potency: inactive

## C[C@H]1C[C@H]2[C@@H]3CCC4=CC(=O)C=C[C@]4(C)[C@@H]3C(=O)C[C@]2(C)[C@@]1(O)C(=O)CO
[2]
  Potency: inactive

## O=c1[nH]c(=O)n([C@H]2C[C@@H](O)[C@@H](CO)O2)cc1C=CBr
[7]
  outcome: inactive
[8]
  outcome: inactive
[9]
  outcome: inactive
[2]
  Potency: inactive
[3]
  outcome: inactive

## Cc1cc(-c2nnc3n2CCCCC3)c(C)n1-c1ccccc1
[2]
  Potency: inactive

From PubChem BioAssay (NCATS)
